Data published in PubChem BioAssay AID1458 (National Center for Advancing Translational Sciences (NCATS), 2008).
In all, about 210,000 compounds went through this assay and about 5,900 (2.8%) were called active. About 5% were inconclusive and are not listed. Calls follow the shape of the dose curve; as a rule, active = well fitted activation curve with a large enough effect; inconclusive = small, poorly fitted or top-dose-only effect; inactive = no such curve, though single readings can be large or run the other way. The entries come from a sample that favours actives as a whole.

Test: qHTS Assay for Enhancers of SMN2 Splice Variant Expression; also: nearly all actives have a fitted effect of over 55% in size; as to activity change, positive = activation: % of control where 0% means no effect
Details: HEK293 SMN2-luciferase splicing reporter, luminescence, 30-36 h; series mostly up to 46.1 µM; activity change, positive = activation: at the top concentration
In short: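 HEK293 cells carry an SMN2 […]–luciferase reporter in which exon 7 inclusion puts luciferase in frame. Cells were plated 10-12 h before compound addition, then incubated 30-36 h at 37C. ONE-Glo luminescence was read; sodium butyrate at 4.5 mM final served as control.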
Potency is read from the fitted curve at half-maximal effect.

| SMILES | activity change, positive = activation | Potency |
| --- | --- | --- |
| Cc1ccccc1C(=O)Nc1ccc(N2CCCCCC2)cc1 | – | 12.6 µM (active) |
| Cc1ccc(-c2nnc(-c3ccc(NC(=O)c4cccs4)cc3)o2)cc1 | -10.5% (inactive) | – |
| O=C(CCS(=O)(=O)c1cccc2nsnc12)N1CCN(c2ccccc2F)CC1 | -8.49% (inactive) | – |
| Cc1ccc(S(=O)(=O)c2nnn3c2nc(N2CCN(c4ccccc4F)CC2)c2cc(Cl)ccc23)cc1C | -3.67% (inactive) | – |
| O=C(CSc1nnc(-c2ccc([N+](=O)[O-])cc2)o1)Nc1ccccn1 | – | 3.16 µM (active) |
| Brc1ccc2c(c1)NC(c1cccnc1)=NC(c1ccccc1)=N2 | 26.1% (inactive) | – |
| Cc1ccc(S(=O)(=O)N2CCc3cc(C(=O)Nc4ccc(Cl)cc4C)ccc32)cc1 | -7.76% (inactive) | – |
| Cc1cc(NC(=O)CC(C)C)cc(-c2nc3ncccc3o2)c1O | -7.35% (inactive) | – |
| COc1cccc(NC(=O)CCNS(=O)(=O)c2ccc3c(c2)oc(=O)n3C)c1 | -7.42% (inactive) | – |
| Cc1ccc(-n2c(=O)c3cccnc3n2CC(=O)NCc2ccc(F)cc2)cc1C | -1.87% (inactive) | – |
| CC(C)c1ccc(C2CC(=O)N3CN(C4CCCCC4)CSC3=C2C#N)cc1 (configuration not stated) | -3.71% (inactive) | – |
| O=C(c1cccs1)N1CCC(c2nc3ccccc3s2)CC1 | -20.4% (inactive) | – |
| Cn1cc([N+](=O)[O-])c(C(=O)Nc2cnn(Cc3ccc(F)cc3)c2)n1 | -2.65% (inactive) | – |
| O=C(Nc1nc2ccccc2s1)c1ccc2c(c1)OCO2 | – | 0.355 µM (active) |
| CCc1ccc2oc(-c3ccc(C)c(NC(=O)/C=C/c4ccco4)c3)nc2c1 | 4.88% (inactive) | – |
| O=S(=O)(Nc1ccccn1)c1ccc(Oc2ccccc2)cc1 | 6.26% (inactive) | – |
| COc1ccc(C(=O)CSc2nnc(COc3ccccc3)n2Cc2ccco2)cc1 | -25.5% (inactive) | – |
| COc1cc(/C=C/C2=CC(C)(C)NC(=S)N2)cc(OC)c1OC | – | 11.2 µM (active) |
| Cc1ccccc1C(=O)Nc1sc2c(c1C(=O)N1CCC(C)CC1)CCCC2 | -1.84% (inactive) | – |
| Cc1ccc(-c2nnc(SC(C)C#N)n2N)cc1 (configuration not stated) | 5.91% (inactive) | – |
| O=C(CSc1oc(-c2ccco2)nc1S(=O)(=O)c1ccc(Cl)cc1)c1ccccc1 | 11.5% (inactive) | – |
| COc1ccc(NC(=O)c2ccc(OC)cc2)cc1 | – | 11.2 µM (active) |

| SMILES | activity change, positive = activation | Potency |
| --- | --- | --- |
| COc1ccc(CCNc2nc3c(-c4cccc(F)c4)nnn3c3ccccc23)cc1OC | -4.52% (inactive) | – |
| COc1ccc(Cl)cc1NC(=O)c1sc2nc3c(cc2c1N)CN(C)CC3 | 9.66% (inactive) | – |
| O=C(c1cccc2ccccc12)N1CCN(c2ccccc2F)CC1 | -6.5% (inactive) | – |
| CCC(=O)N1CCc2cc(S(=O)(=O)NC(CC(C)C)C(=O)NCCc3cccc(C)c3)ccc21 (configuration not stated) | -12.6% (inactive) | – |
| Cn1c(=NC(=O)CSCC(=O)N2CCOCC2)sc2ccccc21 | -1.7% (inactive) | – |
| COc1ccc2c(c1)Cc1sc(NC(=O)c3ccccc3Br)nc1-2 | -19.7% (inactive) | – |
| COCn1c(COc2ccccc2)nc2ccccc21 | – | 12.6 µM (active) |
| COc1ccc2c(c1)CCc1c(C(=O)N3CCCC3)noc1-2 | – | 17.8 µM (active) |
| CCCCCC(=O)Nc1ccc2oc(-c3ccncc3)nc2c1 | -15.7% (inactive) | – |
| CCNc1nc(-c2cc3ccccc3o2)cs1 | – | 3.16 µM (active) |
| O=C(Cn1nc(C(F)(F)F)c2c1CCCC2)Nc1ccc(Cl)cc1 | -4.3% (inactive) | – |
| O=c1[nH]c(CN2CCOCC2)nc2cc(Cl)ccc12 | -2.49% (inactive) | – |
| CCCn1c(NCc2ccc(N(CC)CC)cc2)nc2ccccc21 | -50.8% (inactive) | – |
| O=C(Nc1cc(C(F)(F)F)ccc1Cl)c1ccc2c(c1)CCN2S(=O)(=O)c1ccccc1 | 2.17% (inactive) | – |
| CCCc1nc2c(c(=O)c3ccccc3n2C)c(=O)n1C1CCCCCC1 | -22.8% (inactive) | – |
| c1csc(-c2nc(-c3ccncc3)no2)c1 | – | 15.8 µM (active) |
| COc1ccccc1CNc1nc2ccc(Cl)cc2n2cnnc12 | -0.672% (inactive) | – |
| O=C(Cn1c(-c2cncs2)nc2ccccc21)NC1CCCC1 | -7.74% (inactive) | – |
| O=C(Nc1ccc(Oc2ccccc2)cc1)c1ccco1 | – | 15.8 µM (active) |
| Cc1cc(C)c(NC(=O)c2cc3sc(Cl)cc3n2C)c(C)c1 | -5.94% (inactive) | – |
| CCOc1nc(-c2ccc(OC)cc2)ccc1-c1noc(-c2cc(OC)c(OC)c(OC)c2)n1 | -12.6% (inactive) | – |
| O=C(CSCc1cccs1)N1CCCC1 | – | 12.6 µM (active) |

| SMILES | activity change, positive = activation | Potency |
| --- | --- | --- |
| CC(=O)N1CCc2cc(S(=O)(=O)NC(Cc3ccccc3)C(=O)NCc3ccc(C)cc3)ccc21 (configuration not stated) | -2.94% (inactive) | – |
| COc1cccc(CNC(=O)Cn2ncn3c(cc4ccccc43)c2=O)c1 | 5.36% (inactive) | – |
| CCc1ccc2oc(-c3ccc(NC(=O)c4cc5ccccc5o4)cc3)nc2c1 | 6.02% (inactive) | – |
| Cc1ccc(C)n1-c1nnc(N2CCC(C(=O)NCc3ccc(F)cc3)CC2)s1 | -5.38% (inactive) | – |
| COc1ccccc1-c1cc(C(=O)N2CCCCC2)no1 | – | 14.1 µM (active) |
| COc1ccc(CNc2nc(-c3ccc(Cl)cc3)cc(C(F)(F)F)n2)cc1 | -27.8% (inactive) | – |
| Cc1ccc(F)cc1NC(=O)c1ccc2c(c1)OCO2 | -18.3% (inactive) | – |
| Cc1cccc(NC(=O)c2cc(N3C(=O)CCC3=O)ccc2Cl)n1 | -9.11% (inactive) | – |
| Cc1nc2ccc(S(=O)(=O)NC(C(=O)NCc3ccccc3Cl)C(C)C)cc2s1 (configuration not stated) | 12.8% (inactive) | – |
| COc1ccc(CCNC(=O)c2cn(C)c3ccc(S(=O)(=O)N(C)C4CCCCC4)cc3c2=O)cc1OC | 3.49% (inactive) | – |
| CCOc1cccc(/C=C/c2ccc3ccccc3n2)c1OC(C)=O | – | 1.58 µM (active) |
| S=C(NCc1ccc2c(c1)OCO2)NCc1ccco1 | 0.358% (inactive) | – |
| CCc1nn(CC(=O)N2CCN(c3cc(C)ccc3C)CC2)c(=O)c2cc3occc3n12 | 2.38% (inactive) | – |
| O=C1CC(c2nnc(Cc3ccc(Cl)cc3)o2)CN1c1ccccc1 (configuration not stated) | 10.3% (inactive) | – |
| Cc1oc(C)c2c(=O)cc(-c3ccc4c(c3)OCO4)cc(OC(=O)c3ccc(Cl)cc3)c12 | 2.7% (inactive) | – |
| COc1ccc(-c2noc(-c3cccc(OC)c3OC)n2)cc1OC | – | 12.6 µM (active) |
| Cc1ccc(-n2nc(C)c(C(=O)O)c2-n2cccc2)cc1 | 3.71% (inactive) | – |
| COc1ccccc1C(=O)Nc1c(C(=O)N(C)Cc2ccccc2)sc2nc(C)c(Cl)c(C)c12 | -27.4% (inactive) | – |
| Cc1cccc(C(=O)O)c1 | -1.62% (inactive) | – |
| Cc1cc(Nc2ccccc2)n(C(=O)c2ccc(N)cc2)n1 | – | 11.2 µM (active) |
| CCC(=O)NC(=Nc1nc2ccccc2s1)NC(=O)CC | – | 10 µM (active) |
| Cc1ccc(-c2nc3cccc(C)n3c2Nc2ccc3c(c2)OCCO3)cc1 | 15.9% (inactive) | – |

| SMILES | activity change, positive = activation | Potency |
| --- | --- | --- |
| CC(C)c1ccc(Nc2nnc(SCC(=O)c3nnc(-c4ccccc4)o3)s2)cc1 | – | 10 µM (active) |
| COc1ccccc1CNC(=O)c1cc(=O)c2ccccc2o1 | -23.9% (inactive) | – |
| Cc1ccccc1C(=O)N(Cc1ccc(N(C)C)cc1)CC1CCCO1 (configuration not stated) | 5.65% (inactive) | – |
| CCCN(CCC)C(=O)C(Cc1ccccc1)NS(=O)(=O)c1ccc2c(c1)c(=O)n(C)c(=O)n2C (configuration not stated) | -1.75% (inactive) | – |
| COc1ccc(NC(=O)c2ccco2)cc1NC(=O)c1ccc(C#N)cc1F | -1.6% (inactive) | – |
| O=C(Nc1ccc2oc(-c3ccc(O)c(Br)c3)nc2c1)c1cc2ccccc2o1 | 1.87% (inactive) | – |
| O=C(COc1ccc2oc3c(c2c1)CCCC3)Nc1ccccn1 | – | 20 µM (active) |
| Cc1c(C(N)=O)sc2ncn(CCOc3ccccc3)c(=O)c12 | 4.68% (inactive) | – |
| O=C(NCCc1c[nH]c2ccccc12)C(=O)NCC1CCCO1 (configuration not stated) | -8.48% (inactive) | – |
| Cc1ccc(OCC(=O)Nc2ccc(S(=O)(=O)Nc3ccccn3)cc2)cc1 | 0.0786% (inactive) | – |
| Cc1ccc(CNC(=O)CCNS(=O)(=O)c2ccc3c(c2)oc(=O)n3C)cc1 | -6.56% (inactive) | – |
| CC(C)Nc1nnc(SCC(=O)c2c[nH]c3ccccc23)s1 | -12.7% [at 1.84 µM] (inactive) | – |
| Cc1ccc(-c2nc3ccccc3[nH]2)cc1NC(=O)c1sc2ccccc2c1Cl | -58.7% (inactive) | – |
| CN(C)c1ccnc2sc(C(=O)c3ccccc3)c(N)c12 | – | 14.1 µM (active) |
| O=C(C1CCCN(S(=O)(=O)c2cccc3nonc23)C1)N1CCN(c2ccccc2F)CC1 (configuration not stated) | -5.02% (inactive) | – |
| CCCCCCn1nnc2sc(-c3ccccc3)cc2c1=O | -11.4% (inactive) | – |
| Cc1ccc(C)c(Cn2c(=O)n(CCC(=O)NCc3ccc4c(c3)OCO4)c(=O)c3sccc32)c1 | -7.25% (inactive) | – |
| Cc1ccc(S(=O)(=O)Nc2ccccc2CNc2c(C)n(C)n(-c3ccccc3)c2=O)cc1 | -10.8% (inactive) | – |
| N/C(=N\OC(=O)Cc1ccc([N+](=O)[O-])cc1)c1ccccn1 | 12.1% (inactive) | – |
| Cc1cc(C)cc(NS(=O)(=O)c2ccc3[nH]cc(C(=O)N4CCCCC4)c(=O)c3c2)c1 | 0.685% (inactive) | – |
| COc1ccc(-c2csc(NC(=O)c3ccc(N4C(=O)CCC4=O)cc3)n2)cc1OC | -3.03% (inactive) | – |
| COc1ccccc1-c1nc(SC)n[nH]1 | 12.2% (inactive) | – |

| SMILES | activity change, positive = activation | Potency |
| --- | --- | --- |
| COc1ccc2c(c1)c(=O)c(C(=O)c1ccccc1)cn2CC(=O)Nc1ccc2c(c1)OCCO2 | -7.16% (inactive) | – |
| CCOc1ccccc1NC(=O)CCS(=O)(=O)c1cccc2nsnc12 | 7.78% (inactive) | – |
| Cc1cccc(-c2noc(-c3ccc(F)cc3)n2)c1 | – | 11.2 µM (active) |
| O=C(Cn1nc(C(F)(F)F)c2c1CCC2)NCc1ccc(F)cc1 | -17.5% (inactive) | – |
| CC1CCC2(CC1)N=C(c1ccccc1)C(=O)N2CC(=O)Nc1ccc(F)c(Cl)c1 (configuration not stated) | 6.66% (inactive) | – |
| CCOC(=O)CSc1nnc(-c2cccc(Br)c2)o1 | -5.07% (inactive) | – |
| CCOCCCNC(=O)c1cn(CC)c2ccc(S(=O)(=O)N3CCc4ccccc4C3)cc2c1=O | -7.64% (inactive) | – |
| COc1ccc(NC(=O)C2CCN(c3ccc(Sc4ccc(C)cc4)nn3)CC2)c(OC)c1 | -15.5% (inactive) | – |
| Nc1ncc(-c2cc3ccccc3oc2=O)s1 | – | 15.8 µM (active) |
| CC1=C(C(=O)OCc2ccc(C)cc2)C(c2c(Cl)cccc2Cl)CC(=O)N1 (configuration not stated) | 1.93% (inactive) | – |
| COC(=O)c1ccc(C2C(C(=O)Nc3ccccc3)=C(C)Nc3nc4ccccc4n32)cc1 (configuration not stated) | -7.04% (inactive) | – |
| Cc1ccc(-c2csc(NC(=O)c3cccs3)n2)cc1 | – | 11.2 µM (active) |
| O=C(c1cccc(C(=O)N2CCc3ccccc32)n1)N1CCc2ccccc21 | -21.8% (inactive) | – |
| COc1ccccc1-c1nnc(C2CCN(C(=O)c3ccc(Cl)cc3)CC2)o1 | -12.1% (inactive) | – |
| CCCC12CN3CC(CCC)(CN(C1)C3c1c[nH]c3ccc(OC)cc13)C2=O (configuration not stated) | -5.47% (inactive) | – |
| c1ccc(C2=Nc3cccc4cccc(c34)N2)cc1 | -6.88% (inactive) | – |
| COc1ccc(Nc2ncc(C(=O)Nc3cc(C)ccc3OC)c3ccccc23)cc1 | 3.77% (inactive) | – |
| Cc1ccc(C(=O)NNC(=O)c2cccs2)cc1 | 75.8% (inactive) | – |
| CCC1=Nc2cc(C(=O)NCC(C)c3ccccc3)ccc2Sc2ccc(C)cc21 (configuration not stated) | -29.9% (inactive) | – |
